From PubChem BioAssay AID493168 (National Center for Advancing Translational Sciences (NCATS), 2011) come the findings set out here.

Molecules are shown by their SMILES. Inconclusive results are not listed. A call without a number means that no potency is given here. Activity calls are given as the source filed them. The call rests on the fitted dose curve; in most records, active means well fitted inhibition curve with a large enough effect; inconclusive means small, poorly fitted or top-dose-only effect, or effect the other way; inactive means flat fitted curve, though single readings scatter.
Potency means the concentration at half of the fitted maximal effect.

The assay deals with Ubiquitin carboxyl-terminal hydrolase 2 (Homo sapiens) (UniProt O75604). In words: Confirmation Assay for Inhibitors of Ubiquitin-specific Protease USP2a Using CHOP2 as the Reporter. Further: nearly all actives have a fitted effect of over 55% in size. As to conditions: USP2 core, Ub-CHOP2 coupled reporter fluorescence; series mostly up to 38.3 µM. The gist of the method: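 USP2 core (10 nM final) was preincubated with compound for 30 min at RT in Tris-HCl pH 8.0, CaCl2, beta-mercaptoethanol, CHAPS. Ub-CHOP2 and reporter substrate (25 nM final each) were added, and fluorescence (Ex 485/Em 531 nm) was read after 60 min.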
Sequence of Ubiquitin carboxyl-terminal hydrolase 2 (Homo sapiens) (O75604 whole entry, looked up): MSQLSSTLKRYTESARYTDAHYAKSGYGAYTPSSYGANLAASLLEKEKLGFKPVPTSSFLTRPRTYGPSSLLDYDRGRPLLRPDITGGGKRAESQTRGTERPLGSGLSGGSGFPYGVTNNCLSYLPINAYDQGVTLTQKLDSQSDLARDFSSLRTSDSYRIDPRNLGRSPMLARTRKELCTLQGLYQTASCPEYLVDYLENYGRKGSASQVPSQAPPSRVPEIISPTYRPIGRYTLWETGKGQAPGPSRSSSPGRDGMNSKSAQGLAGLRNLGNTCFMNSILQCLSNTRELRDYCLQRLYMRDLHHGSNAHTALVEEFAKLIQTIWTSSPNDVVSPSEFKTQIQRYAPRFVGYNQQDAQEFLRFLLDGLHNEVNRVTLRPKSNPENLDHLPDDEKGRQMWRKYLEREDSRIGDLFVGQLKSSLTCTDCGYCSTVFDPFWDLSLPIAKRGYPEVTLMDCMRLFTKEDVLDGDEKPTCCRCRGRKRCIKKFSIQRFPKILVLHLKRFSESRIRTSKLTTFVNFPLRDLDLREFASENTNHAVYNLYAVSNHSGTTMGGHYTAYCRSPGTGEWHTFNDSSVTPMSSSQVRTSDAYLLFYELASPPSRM
Take `CCOc1ccccc1C(=O)NC1CC2CCCC(C1)N2C1CC1` (stereo not given): the Potency entry was “inactive”.

Consider `O=C(CCN1C(=O)/C(=C\c2ccco2)SC1=S)Nc1ccc(C(=O)O)c(O)c1`, for which the Potency is 13.1 µM (active).

For `Cc1c(C(=O)NCc2c(F)cc(F)cc2F)oc2ccc(S(=O)(=O)N3CCOCC3)cc12`, the Potency result is “inactive”.

In the case of `CN(C)C=Nc1ncc2c3ccccc3n(CCN(C)C)c2c1C#N`, the Potency result is “inactive”.

As for `O=C(Nc1ncccc1Cl)c1cccc(F)c1`, the Potency result is “inactive”.

Turning to `CCOC(=O)N1CCN(S(=O)(=O)c2ccc(C)cc2)C1c1ccc(OC)cc1` (stereo not given), the Potency entry was “inactive”.

`C[C@](N)(Cc1ccc(O)c(O)c1)C(=O)O`: the Potency result was “inactive”.

Take `CCc1nnc(NC(=O)CSc2nccn2-c2cccc(C)c2)s1`: the Potency entry is “inactive”.

As for `CC1CCN(CC(O)COc2cccc(F)c2)CC1` (stereo not given), the Potency result was “inactive”.

As to `O=C(O[C@@H]1OC2COC(=O)c3cc(O)c(O)c(O)c3-c3c(cc(O)c(O)c3O)C(=O)O[C@@H]([C@H]1O)[C@@H]2O)c1cc(O)c(O)c(O)c1`, the Potency is 16.5 µM (active).

As to `CN(C)c1cccc(C(=O)NNC(=O)C23CC4CC(CC(C4)C2)C3)c1`, the Potency result is “inactive”.

Consider `CSCCC(NC(=O)c1cc(C(C)(C)C)oc1C)C(=O)O` (stereo not given), for which the Potency result is “inactive”.

As to `COCCn1c(CN(Cc2ccccc2)Cc2ccccc2)nc2c1c(=O)n(C)c(=O)n2C`, the Potency entry was “inactive”.

For `Cc1ccc(C(=O)CSc2nnc(CNc3nc(-c4ccccc4)cs3)n2C)cc1`, the Potency result is “inactive”.

Consider `CNc1cccccc1=S`, for which the Potency entry was “inactive”.

As to `O=C(C[n+]1ccc(-c2cc(C(=O)Nc3cccc(C(F)(F)F)c3)c3ccccc3n2)cc1)c1cccc([N+](=O)[O-])c1`, the Potency result is “inactive”.

For `CC(C)(C)C1CCc2nc(NC(=O)Cc3cn4ccsc4n3)sc2C1` (stereo not given), the Potency result was “inactive”.

On to `O=S(=O)(Nc1cccc(-c2cn3c(n2)SCC3)c1)c1ccc(F)cc1F`, for which the Potency result was “inactive”.

In the case of `Nc1c(C(=O)NC2CC2)sc2nc3c(c(-c4ccco4)c12)CC/C3=C/c1ccco1`, the Potency is 7.36 µM (active).

Consider `COc1ccc(-c2nc(C#N)c(NCC3CCCO3)o2)cc1OC` (stereo not given), for which the Potency entry is “inactive”.

For the molecule `CN(c1ccccc1)S(=O)(=O)c1ccc(Cl)c(C(=O)NCCc2c[nH]c3ccccc23)c1`, the Potency entry is “inactive”.

Regarding `CCN1C(=O)C(NC(C)=O)c2cc(OC)ccc21` (stereo not given), the Potency result was “inactive”.

For the molecule `C#CCOCCOCCOCCNc1nc(N2CCN(C(=O)CCCCCCCCCCNC(=O)[C@@H](CCC(=O)O)n3cc(CCCCCN)nn3)CC2)nc(N2CCN(C(=O)CCCCCCCCCCNC(=O)[C@H]([C@@H](C)CC)n3cc(CCCCCN)nn3)CC2)n1`, the Potency was 11.7 µM (active).

`c1ccc(-c2ccccc2OCCCN2CCOCC2)cc1`: the Potency result was “inactive”.

For the molecule `CC(C)c1ccc(C2=C(O)c3ccccc3C(=O)C2=O)cc1`, the Potency entry is “inactive”.

On to `COc1cc(C(=O)OC2CCCCC2=O)cc(OC)c1C` (stereo not given), for which the Potency was 11.7 µM (active).

In the case of `O=C1/C(=C/C=C/c2ccco2)SC(=S)N1c1ccc(O)cc1`, the Potency is 5.21 µM (active).

`CC(C)N(C(=O)c1sc2cc([N+](=O)[O-])ccc2c1Cl)C(C)C`: the Potency entry was “inactive”.

With `CC(C)c1ccc(Nc2nnc(SCC(=O)c3nnc(-c4ccccc4)o3)s2)cc1`, the Potency was 6.56 µM (active).

For the molecule `NC(=O)C[C@@H]1N[C@]2(C(=O)Nc3ccccc32)[C@@H]2C(=O)N(c3cc(C(F)(F)F)ccc3Cl)C(=O)[C@H]12`, the Potency entry is “inactive”.

As to `CC(/C=N/NC(=O)c1cc(-c2cccs2)[nH]n1)=C\c1ccccc1`, the Potency entry is “inactive”.

Take `Cn1c(C(=O)NCCN2CCOCC2)cc2c(=O)n(C)c3ccccc3c21`: the Potency entry was “inactive”.

On to `O=C(NCCOC(=O)c1ccccc1C(=O)OCCNC(=O)c1cccnc1)c1cccnc1`, for which the Potency entry was “inactive”.

Regarding `COCCNCC(=O)N1CCCCCC1`, the Potency result is “inactive”.

`O=C(CSc1ncn[nH]1)Nc1ccc(Br)cc1F`: the Potency entry is “inactive”.

With `CCNC(=S)N/N=C/c1cn(Cc2ccc(F)cc2)c2ccccc12`, the Potency entry was “inactive”.

In the case of `COc1ccc(OC)c(Nc2ccc(Nc3cc(OC)ccc3OC)nn2)c1`, the Potency result is “inactive”.

As for `COC(=O)C1Sc2[nH]c(=O)sc2C(c2ccc(Cl)cc2)C1C(=O)OC` (stereo not given), the Potency result was “inactive”.

Consider `O=C(O)/C=C/c1ccc(S(=O)(=O)Nc2ccccc2C(=O)Nc2ccc(F)cc2)cc1`, for which the Potency result is “inactive”.

Regarding `COCCn1c(SCC(=O)Nc2cc(C)on2)nnc1-c1ccccc1`, the Potency entry was “inactive”.
